The campaign covered roughly 5,500 compounds. About 2,000 (36%) were called active. About 18% were inconclusive and are not listed. No stated cut-off is given here; in the data, active means normalized growth mostly below about 0.91 (no sharp cut-off); inconclusive means no clear call, values can overlap the other calls; inactive means mostly above about 0.92. Some of the results follow.
Experiment: chemical genetic growth profiling, strain panel (AID 1159580);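 further: tested at 20 µM; growth read once vehicle control cultures reached saturation at 30 °C; 1 = growth at the plate median or of vehicle wells; lower values mean less growth of the strain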
Conditions: S. cerevisiae deletion strains, growth OD
[1] = locus YAL040C, strain CLN3, hits give low values
[2] = locus YER002W, strain NOP16, hits give low values
[3] = locus YHR030C, strain SLT2, hits give low values
[4] = locus YHR079C, strain IRE1, hits give low values
[5] = locus YJL095W, strain BCK1, hits give low values
[6] = locus YJR066W, strain TOR1, hits give low values
[7] = locus YJR075W, strain HOC1, hits give low values
[8] = locus YLR113W, strain HOG1, hits give low values
[9] = locus YNL175C, strain NOP13, hits give low values
[10] = locus YNL183C, strain NPR1, hits give low values
[11] = locus YNL197C, strain WHI3, hits give low values
[12] = locus YNL224C, strain SQS1, hits give low values
[13] = locus YOR083W, strain WHI5 (second series), hits give low values
[14] = locus YOR231W, strain MKK1, hits give low values
[15] = locus YPL256C, strain CLN2, hits give low values

Measured: normalized growth

O=C1CC2(CCCC2)CC(=O)N1CCCCN1CCN(c2ncccn2)CC1
inactive: locus YAL021C, strain ccr4, hits give low values 0.985 | locus YAL026C, strain drs2, hits give low values 1.03 | locus YAL030W, strain snc1, hits give low values 0.998 | [1] 0.987 | locus YBL061C, strain skt5, hits give low values 0.995 | locus YBR009C, strain hhf1, hits give low values 0.989 | locus YBR023C, strain chs3, hits give low values 0.996 | locus YBR171W, strain sec66, hits give low values 1.01 | locus YBR231C, strain swc5, hits give low values 0.993 | locus YBR279W, strain paf1, hits give low values 0.999 | locus YCL011C, strain gbp2, hits give low values 1 | locus YCL016C, strain dcc1, hits give low values 1 | locus YCL061C, strain MRC1, hits give low values 0.998 | locus YCL069W, strain vba3, hits give low values 1 | locus YCR088W, strain abp1, hits give low values 1.01 | locus YDL005C, strain med2, hits give low values 0.993 | locus YDL040C, strain nat1, hits give low values 0.996 | locus YDR001C, strain nth1, hits give low values 1.02 | locus YDR069C, strain doa4, hits give low values 0.978 | locus YDR137W, strain rgp1, hits give low values 0.984 | locus YDR159W, strain sac3, hits give low values 0.985 | locus YDR195W, strain ref2 0.974 | locus YDR297W, strain sur2, hits give low values 1 | locus YDR334W, strain swr1, hits give low values 1.01 | locus YDR335W, strain msn5, hits give low values 1 | locus YDR392W, strain spt3, hits give low values 0.801 | locus YEL003W, strain gim4, hits give low values 1.01 | locus YEL037C, strain rad23, hits give low values 1.01 | locus YEL061C, strain CIN8 (second series), hits give low values 1.01 | [2] 1.01 | locus YER015W, strain faa2, hits give low values 0.998 | locus YER016W, strain bim1, hits give low values 0.996 | locus YER111C, strain swi4, hits give low values 1 | locus YER155C, strain BEM2 (second series), hits give low values 1 | locus YFR010W, strain ubp6, hits give low values 1.02 | locus YGL167C, strain pmr1, hits give low values 0.991 | locus YGL173C, strain kem1, hits give low values 1 | locus YGL227W, strain vid30, hits give low values 1 | locus YGL240W, strain doc1, hits give low values 0.978 | locus YGL253W, strain hxk2, hits give low values 1.01 | locus YHR013C, strain ard1, hits give low values 0.929 | locus YHR027C, strain rpn1, hits give low values 1 | [3] 1.06 | [4] 1 | locus YHR142W, strain chs7, hits give low values 1.02 | locus YJL092W, strain hpr5, hits give low values 1.04 | locus YJL095W, strain BCK1 (second series), hits give low values 0.995 | [5] 1 | locus YJL115W, strain asf1, hits give low values 0.998 | locus YJL129C, strain trk1, hits give low values 1.02 | locus YJL154C, strain vps35, hits give low values 1 | locus YJL164C, strain tpk1, hits give low values 0.986 | locus YJL166W, strain qcr8, hits give low values 0.987 | locus YJL187C, strain SWE1, hits give low values 0.996 | [6] 0.959 | [7] 0.978 | locus YKL160W, strain elf1, hits give low values 0.986 | locus YKR026C, strain gcn3, hits give low values 1.01 | locus YKR091W, strain srl3, hits give low values 0.995 | locus YLL001W, strain dnm1, hits give low values 0.983 | locus YLL026W, hits give low values 0.987 | locus YLL041C, strain sdh2, hits give low values 0.999 | locus YLR027C, strain aat2, hits give low values 0.999 | [8] 1.04 | locus YLR221C, strain rsa3, hits give low values 0.995 | locus YLR258W, strain gsy2, hits give low values 0.977 | locus YLR262C, strain YPT6 (second series), hits give low values 0.958 | locus YLR320W, strain mms22, hits give low values 0.974 | locus YLR342W, strain FKS1, hits give low values 1 | locus YLR357W, strain rsc2, hits give low values 1.02 | locus YLR370C, strain arc18, hits give low values 1.01 | locus YLR384C, strain iki3, hits give low values 0.978 | locus YML120C, strain ndi1, hits give low values 1 | locus YMR058W, strain fet3, hits give low values 1 | locus YMR125W, strain sto1, hits give low values 0.998 | locus YMR129W, hits give low values 1.02 | locus YMR205C, strain PFK2, hits give low values 0.994 | locus YMR231W, strain pep5, hits give low values 0.992 | locus YNL071W, strain lat1, hits give low values 0.999 | locus YNL128W, strain TEP1, hits give low values 0.979 | locus YNL153C, strain GIM3, hits give low values 0.996 | [9] 1.01 | [10] 0.96 | [11] 0.96 | locus YNL209W, strain ssb2, hits give low values 0.986 | [12] 0.996 | locus YNL248C, strain rpa49, hits give low values 1 | locus YNL322C, strain KRE1 (second series), hits give low values 0.99 | locus YNR049C, strain mso1, hits give low values 1.01 | locus YOR001W, strain rrp6, hits give low values 0.988 | locus YOR070C, strain gyp1, hits give low values 0.999 | locus YOR080W, strain dia2, hits give low values 0.987 | [13] 1.01 | locus YOR083W, strain WHI5, hits give low values 1.02 | locus YOR106W, strain vam3, hits give low values 0.997 | [14] 1.01 | locus YOR265W, strain rbl2, hits give low values 1 | locus YOR270C, strain vph1, hits give low values 1.03 | locus YOR290C, strain snf2, hits give low values 0.934 | locus YPL051W, strain arl3, hits give low values 0.992 | locus YPL078C, strain atp4, hits give low values 1 | locus YPL106C, strain sse1, hits give low values 0.999 | locus YPL240C, strain hsp82, hits give low values 1.01 | locus YPL241C, strain CIN2, hits give low values 1 | [15] 0.999

NC(=O)C1(N2CCCCC2)CCN(CCCC(=O)c2ccc(F)cc2)CC1
inactive: [3] 1.04 | [4] 1.02 | [5] 0.99 | [6] 0.968 | [8] 0.981 | [10] 0.959 | [14] 1.01 | [15] 0.988

CCNC(=O)N1CCN(CCCC(c2ccc(F)cc2)c2ccc(F)cc2)CC1
inactive: [1] 0.994 | locus YCL061C, strain MRC1 (second series), hits give low values 0.99 | locus YDR150W, strain NUM1, hits give low values 0.982 | locus YDR363W, strain ESC2, hits give low values 1.04 | [2] 1 | [7] 0.988 | locus YMR263W, strain SAP30, hits give low values 0.988 | [9] 1.03 | [11] 1.02 | [12] 1.04 | locus YNL322C, strain KRE1, hits give low values 0.974 | [13] 1 | locus YPL055C, strain LGE1, hits give low values 0.916

Reference: PubChem BioAssay AID1159580 (chemical genetic matrix, 2015)
